Inconclusive results are not listed. The source made the active and inactive calls. Unless noted, calls follow the shape of the full dose curve.

The target of experiment [1] is Alpha-galactosidase (Coffea arabica) (UniProt Q42656). Put plainly: Counterscreen for Glucocerebrosidase Inhibitors: qHTS Assay for Coffee Bean alpha-Galactosidase at pH 4.5 (AID 957; active = well fitted curve in the direction sought with a large enough effect; an effect the other way counts as inactive or inconclusive;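 also: plate controls were enzyme alone for no effect and no enzyme for full effect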). Put shortly: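 Green coffee bean enzyme (2 nM final) was incubated with compounds (0.7 nM to 77 uM) and 4-methylumbelliferyl alpha-D-galactopyranoside (80 uM final) in 50 mM citric acid, 0.005% Tween-20, pH 4.5, 20 min at room temperature; AC50 from Hill fits.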
Chain of Alpha-galactosidase (Coffea arabica) (Q42656 whole entry, looked up): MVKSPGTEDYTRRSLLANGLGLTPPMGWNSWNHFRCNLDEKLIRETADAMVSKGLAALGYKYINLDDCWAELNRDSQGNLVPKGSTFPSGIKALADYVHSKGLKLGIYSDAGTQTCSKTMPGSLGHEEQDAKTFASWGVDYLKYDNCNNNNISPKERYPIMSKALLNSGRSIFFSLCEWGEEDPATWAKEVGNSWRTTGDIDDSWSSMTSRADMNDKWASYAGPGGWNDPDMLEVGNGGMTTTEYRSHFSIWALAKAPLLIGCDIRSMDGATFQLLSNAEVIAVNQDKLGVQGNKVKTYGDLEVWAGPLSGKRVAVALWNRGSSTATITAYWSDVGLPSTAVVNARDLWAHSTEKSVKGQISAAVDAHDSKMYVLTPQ
(In general: The purpose of a counterscreen is to sort out artefacts and off-target activity.)

The target is the same in experiment [2]. Put plainly: Counterscreen for Glucocerebrosidase Inhibitors: qHTS Assay for Coffee Bean alpha-Galactosidase at pH 5.9 (AID 998; active = well fitted curve in the direction sought with a large enough effect; an effect the other way counts as inactive or inconclusive;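 also: plate controls were uninhibited enzyme for no effect and no-enzyme basal signal for full effect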). The essentials: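 Green coffee bean enzyme (2 nM final) was incubated with compounds (0.7 nM–77 uM) and 4-methylumbelliferyl alpha-D-galactopyranoside (80 uM) in citrate buffer pH 5.9, 20 min at room temperature. High-pH stop; fluorescence 365/440 nm; AC50 from Hill fits.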

The nature of experiment [3]: Validation screen for inhibitors of Lassa infection (AID 463096). Also: % is scaled to controls: 0 for no effect and ±100 for the full control effect.
Experiment [4] is described as follows: Inducers of the Endoplasmic Reticulum Stress Response (ERSR) in human glioma: Validation (AID 504836; active = well fitted curve in the direction sought with a large enough effect; an effect the other way counts as inactive or inconclusive; also: 0% is about no effect). Put shortly: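 Stably transfected U87-MG human glioma cells carrying a GRP78-based luminescent sensor were seeded at 1000 cells/well, pin-dosed with compounds and incubated 16 h. Luciferase reagent was then added, and end-point luminescence was read after 10 min at room temperature.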

Experiment [5] can be described thus: qHTS for Inhibitors of the Functional Ribonucleoprotein Complex (vRNP) of Lassa (LASV) Arenavirus: Viability assay - alamar blue signal for LASV Primary Screen (AID 1347083; calls by dose curve; tested in HEK293 reporter line; also: nearly all actives have a fitted effect of over 80% in size; also: potency is read from the fitted curve at half-maximal effect).
Experiment [6] is described as follows: qHTS for Inhibitors of the Functional Ribonucleoprotein Complex (vRNP) of Lymphocytic Choriomeningitis Arenaviruses (LCMV): Viability assay - alamar blue signal for LCMV Primary Screen (AID 1347085; calls by dose curve; tested in HEK293 reporter line; also: nearly all actives have a fitted effect of over 80% in size; also: potency is read from the fitted curve at half-maximal effect).
Experiment [7] has as its target Nucleoprotein (Lymphocytic choriomeningitis virus (strain Armstrong)) (UniProt P09992). Put plainly: qHTS for Inhibitors of the Functional Ribonucleoprotein Complex (vRNP) of Lymphocytic Choriomeningitis Arenaviruses (LCMV): LCMV Primary Screen - GLuc reporter signal (AID 1347086). Also: nearly all actives have a fitted effect of over 70% in size. Also: potency is read from the fitted curve at half-maximal effect. As to activity change, negative = inhibition: % is scaled to controls: 0 for no effect and ±100 for the full control effect. In general terms: qHTS replaces the single test concentration by a dilution series.
The nature of experiment [8]: Cytotoxicity counterscreen for inhibitors of SARS-CoV-2 cell entry (AID 1645845). Also: nearly all actives have a fitted effect of over 50% in size. Also: potency is read from the fitted curve at half-maximal effect. The essentials:
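Expi293F/hACE2 cells seeded overnight; cpd pin-transferred in DMSO, 1 h preincubation, + media, 48 h 37 C 5% CO2; ATPLite 1step luminescence; normalized to cells and no cells.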

Experiment [9] is described as follows: Primary qHTS to identify inhibitors of SARS-CoV-2 cell entry (AID 1645846). Also: nearly all actives have a fitted effect of over 45% in size. Also: potency is read from the fitted curve at half-maximal effect. As to conditions: activity change, negative = inhibition: at 57.1 µM (top of the series) unless noted. Put shortly:
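Inhibition of spike-mediated entry was scored in human ACE2-transfected Expi293F cells. Particles were MLV-pseudotyped with Wuhan-Hu-1 S carrying a 19-aa C-terminal deletion; signal was luciferase after two days, scaled between spike PP and fusion-protein-free PP.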

Experiment [10] can be described thus: Confirmatory qHTS for VERO E6 Cytotoxicity Assay: Counterscreen for SARS-CoV-2 CPE Assay (AID 1508605). Also: % is scaled to controls: 0 for no effect and ±100 for the full control effect; nearly all actives have a fitted effect of over 60% in size.
The nature of experiment [11]: Confirmatory qHTS to identify inhibitors of SARS-CoV-2 cell entry (AID 1645844). Also: potency is read from the fitted curve at half-maximal effect; nearly all actives have a fitted effect of over 45% in size. Put shortly:
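HEK293-ACE2 cells (Expi293F stably expressing human ACE2) were pretreated with compounds for 1 hr at 37C, then infected with MLV-based particles carrying Wuhan-Hu-1 spike (C-terminal 19-aa truncation). Luciferase luminescence read after 48 hr; normalized to spike PP (100%) and bald PP (0%).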

A short description of experiment [12]: Confirmatory qHTS for activators (rescue) of SARS-CoV-2 Cytopathic Effect (CPE) (AID 1508606). Also: 0% is about no effect; nearly all actives have a fitted effect of over 70% in size.
Experiment [13] can be described thus: qHTS profiling of the MIPE4 collection as inhibitors of Plasmodium falciparum (3D7) proliferation (AID 743344; call rule not given here;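 also: scaled between DMSO vehicle wells and 0.29 µM artemisinin as full inhibition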). Conditions: P. falciparum 3D7 in erythrocytes, SYBR Green DNA fluorescence, 72 h; at 28.5 µM (top of the series) unless noted. Put shortly:
(§1)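 Erythrocytes infected with P. falciparum (0.3% parasitemia, 2.5% hematocrit) incubated with compounds 72 h at 37 C, 5% CO2. Lysis with saponin/Triton buffer containing SYBR Green I, overnight at room temperature in the dark; DNA fluorescence (485/535 nm) normalised to 0.29 uM artemisinin and DMSO.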

A short description of experiment [14]: qHTS profiling of the MIPE4 collection as inhibitors of Plasmodium falciparum (DD2) proliferation (AID 743345; call rule not given here). As to conditions: P. falciparum Dd2 in erythrocytes, SYBR Green DNA, 72 h; at 28.5 µM (top of the series) unless noted. The essentials:
as §1

Experiment [15] can be described thus: qHTS profiling of the MIPE4 collection as inhibitors of Plasmodium falciparum (HB3) proliferation (AID 743347; call rule not given here;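 also: plate controls were DMSO vehicle wells for no effect and artemisinin wells for full effect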). Conditions: P. falciparum HB3 in erythrocytes, SYBR Green DNA, 72 h; at 28.5 µM (top of the series) unless noted. Put shortly:
as §1

For experiment [16], the target named is Cytochrome P450 3A4 (Homo sapiens) (UniProt P08684). Put plainly: qHTS Assay for Inhibitors and Substrates of Cytochrome P450 3A4 (AID 884; active = well fitted curve in the direction sought with a large enough effect; an effect the other way counts as inactive or inconclusive; also: potency is read from the fitted curve at half-maximal effect; nearly all actives have a fitted effect of over 50% in size). The essentials:
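20 nM human CYP3A4 with 25 uM Luciferin-PPXE (at KM) in 200 mM KPO4, preincubated 10 min with compound; NADPH regeneration started a 60 min RT reaction. Luciferin detected by luminescence, normalized to 57 uM ketoconazole as full inhibition.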

Experiment [17] has the same target. In words: qHTS Assay for Activators of Cytochrome P450 3A4 (AID 885; active = well fitted curve in the direction sought with a large enough effect; an effect the other way counts as inactive or inconclusive; also: nearly all actives have a fitted effect of over 65% in size). The essentials: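 Signal was normalized against complete inhibition by 57 uM ketoconazole. The reaction used 20nM CYP3A4 with 25uM Luciferin-PPXE, 10-min compound preincubation and a 60-min NADPH-supported step at RT.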
Experiment [18] is described as follows: VSVG counterscreen qHTS to identify inhibitors of SARS-CoV-2 cell entry (AID 1645847). Also: potency is read from the fitted curve at half-maximal effect; nearly all actives have a fitted effect of over 65% in size. Put shortly:
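Luminescence from a luciferase reporter, normalised to bald particle and VSV-G pseudotyped particle wells, is the read-out. Cells are HEK293 expressing human ACE2, exposed to compound 1 h before a 48 h particle infection at 37 °C.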

Chain of Nucleoprotein (Lymphocytic choriomeningitis virus (strain Armstrong)) (P09992 whole entry, looked up): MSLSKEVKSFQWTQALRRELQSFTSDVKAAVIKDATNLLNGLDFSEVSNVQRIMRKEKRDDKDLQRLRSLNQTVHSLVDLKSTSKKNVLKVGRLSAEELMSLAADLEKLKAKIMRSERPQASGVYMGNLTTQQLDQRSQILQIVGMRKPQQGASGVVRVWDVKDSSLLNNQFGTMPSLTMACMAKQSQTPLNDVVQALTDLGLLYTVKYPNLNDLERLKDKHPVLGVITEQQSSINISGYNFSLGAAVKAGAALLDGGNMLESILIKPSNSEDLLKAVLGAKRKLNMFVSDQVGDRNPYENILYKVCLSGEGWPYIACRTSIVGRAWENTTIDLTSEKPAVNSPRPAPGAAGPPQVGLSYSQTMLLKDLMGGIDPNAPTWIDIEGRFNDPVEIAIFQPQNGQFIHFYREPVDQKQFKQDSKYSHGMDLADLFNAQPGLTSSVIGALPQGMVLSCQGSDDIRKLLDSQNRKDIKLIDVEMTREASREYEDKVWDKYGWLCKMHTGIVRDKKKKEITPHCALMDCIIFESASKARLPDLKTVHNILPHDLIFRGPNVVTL
Chain of Cytochrome P450 3A4 (Homo sapiens) (P08684 whole entry, looked up): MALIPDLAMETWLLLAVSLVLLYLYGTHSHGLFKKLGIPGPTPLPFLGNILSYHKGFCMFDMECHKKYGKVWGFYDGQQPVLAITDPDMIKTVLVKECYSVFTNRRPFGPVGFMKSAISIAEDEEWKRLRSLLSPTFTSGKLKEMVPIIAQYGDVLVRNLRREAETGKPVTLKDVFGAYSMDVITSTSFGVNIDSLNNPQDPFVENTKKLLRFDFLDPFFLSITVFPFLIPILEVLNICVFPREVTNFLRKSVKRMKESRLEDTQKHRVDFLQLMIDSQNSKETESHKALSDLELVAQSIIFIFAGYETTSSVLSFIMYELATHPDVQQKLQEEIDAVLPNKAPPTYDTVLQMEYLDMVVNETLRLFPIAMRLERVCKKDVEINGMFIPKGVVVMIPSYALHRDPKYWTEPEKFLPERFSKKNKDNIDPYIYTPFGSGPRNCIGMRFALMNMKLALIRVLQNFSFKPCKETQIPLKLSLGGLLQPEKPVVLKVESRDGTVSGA

For the molecule `O=c1cc(N2CCOCC2)oc2c(-c3ccccc3)cccc12`, the call in experiment [1], in [2] and in [4] was inactive. In addition, the Potency entry in [3], in experiment [6], in [7] and in experiment [8] was “inactive” throughout. The Potency in experiment [5] is 15.3 µM (active). Moreover, in experiment [9], the activity change, negative = inhibition is -24.5%.

Consider `NC(=O)c1cccc(-c2cc(Nc3ccc(OC(F)(F)F)cc3)ncn2)c1`, for which the Potency result in experiment [5], in experiment [6], in experiment [7] and in [10] was “inactive” throughout. Further, in experiment [8], the Potency was 22.4 µM (active).

Take `CCC[C@H](Nc1nc(-c2ccc(NC(=O)NCC)c(OC)c2)ncc1C)c1cccnc1`: the Potency in [5] was 0.0385 µM (active); in experiment [6] it was 0.0485 µM (active); in [7] it was 0.109 µM (active). For the same molecule, the activity change, negative = inhibition in [9] was -93.9%.

In the case of `NCC(=O)Nc1ccc(-n2nc(C(F)(F)F)cc2-c2ccc3c(ccc4ccccc43)c2)cc1`, the Potency in [5] was 19.3 µM (active); in experiment [6], 10.9 µM (active); in experiment [7] it was 1.72 µM (active); in [11], 15.2 µM (active).

As to `C#C[C@]1(O)CC[C@H]2[C@H]3CCc4cc(OC)ccc4[C@H]3CC[C@@]21C`, the values for the Potency in experiment [5], in experiment [6] and in experiment [7] were 13.7 µM (active), 24.3 µM (active) and 27.3 µM (active), respectively.

As for `CN[C@H]1CCc2cc(OC)c(OC)c(OC)c2-c2ccc(OC)c(=O)cc21`, the Potency result in [5] and in experiment [8] was “inactive” in each case. Also, the Potency in experiment [6] was 0.0054 µM (active); in experiment [7] it was 0.0172 µM (active); in experiment [11] it was 0.0383 µM (active). The activity change, negative = inhibition in experiment [9] is -76.7%.

Regarding `C=CC(=O)Nc1ccc2ncnc(Nc3ccc(OCc4cccc(F)c4)c(Cl)c3)c2c1`, the Potency in [5] is 0.968 µM (active); in experiment [6], 0.385 µM (active); in experiment [7], 0.432 µM (active). Further, the Potency result in experiment [9] was “inactive”.

Take `COc1cc(Nc2nc3ccccc3nc2NS(=O)(=O)c2ccc(NC(=O)c3ccc(C)c(OC)c3)cc2)cc(OC)c1`: the Potency in experiment [5] was 21.7 µM (active); in experiment [6] it was 13.7 µM (active); in experiment [7], 27.3 µM (active). Moreover, the Potency entry in experiment [10], in experiment [12], in [8] and in experiment [9] was “inactive” in each case.

In the case of `COc1cc([C@@H]2c3cc4c(cc3[C@H](O)[C@H]3COC(=O)[C@@H]23)OCO4)cc(OC)c1OC`, the parasite growth, % of DMSO control in experiment [13] was found to be 52.9%. In addition, in experiment [14], the parasite growth remaining, % of DMSO control (lower = more inhibition) was determined as 78.3%. In experiment [15], this molecule displayed a growth, % of control of 44.9%. In addition, the Potency is 0.193 µM (active) in [5]; 0.344 µM (active) in experiment [6]; 1.09 µM (active) in experiment [7]; 12.1 µM (active) in experiment [11]; 1.26 µM (active) in experiment [9].

With `CNC(=O)CN1CCC(Oc2cc3c(Nc4cccc(Cl)c4F)ncnc3cc2OC)CC1`, the Potency in [5] was 0.0769 µM (active); in [6], 0.0306 µM (active); in [7], 0.0385 µM (active). Also, the Potency result in experiment [8] was “inactive”. Moreover, the activity change, negative = inhibition in experiment [9] is -16.1%.

In the case of `CO[C@@H]1[C@@H](O)[C@H](O)[C@@H](n2c3c(Cl)cccc3c3c4c(c5c6cccc(Cl)c6[nH]c5c32)C(=O)NC4=O)O[C@@H]1CO`, the Potency in experiment [5] was 1.93 µM (active); in [6], 2.43 µM (active); in [7], 3.06 µM (active).

For `COc1cc2cc(c1Cl)N(C)C(=O)CC(OC(=O)C(C)N(C)C(C)=O)C1(C)OC1C(C)C1CC(O)(NC(=O)O1)C(OC)C=CC=C(C)C2` (stereo not drawn), the Potency result in experiment [5], in experiment [6] and in [7] was “inactive” each time.

Take `CC[C@@]1(O)C(=O)OCc2c1cc1n(c2=O)Cc2cc3cc(O)ccc3nc2-1`: the Potency is 12.6 µM (active) in experiment [16], 0.685 µM (active) in [5], 0.968 µM (active) in [6] and 1.37 µM (active) in [7]. In addition, the Potency result in [17] is “inactive”. Besides, the activity change, negative = inhibition in experiment [9] is -96.4%.

As to `Cc1ccc(S(=O)(=O)Nc2nc3ccccc3nc2Nc2ccc3nsnc3c2)cc1`, the Potency was 1.06 µM (active) in experiment [5], 2.11 µM (active) in [6] and 1.33 µM (active) in [7]. In addition, the Potency entry in experiment [8] was “inactive”. The activity change, negative = inhibition in experiment [9] is -18.1% [at 27.1 µM].

For the molecule `O=C(Nc1ncc(-c2cc(C(F)F)nn2-c2c(Cl)cccc2Cl)s1)C1CC1`, the Potency in [5] was 0.968 µM (active); in [6], 1.09 µM (active); in [7], 3.85 µM (active); in experiment [11] it was 0.541 µM (active); in experiment [18], 1.36 µM (active).

Turning to `CC(O)(C#Cc1ccc2c(c1)N(c1nc(N)ncc1Cl)CC2)c1nccs1` (stereo not drawn), the Potency in experiment [5] is 21.7 µM (active); in experiment [6], 17.2 µM (active). Moreover, the Potency result in experiment [7] is “inactive”.

For the molecule `COc1cc(OC)c(C=CS(=O)(=O)Cc2ccc(OC)c(NCC(=O)O)c2)c(OC)c1`, the Potency in experiment [5] was 0.217 µM (active); in experiment [6] it was 0.273 µM (active); in [7] it was 0.611 µM (active).

Consider `C#C[C@]1(O)CC[C@@H]2[C@@H]3CCc4cc(O)ccc4[C@H]3CC[C@@]21C`, for which the results for the Potency in experiment [5], in experiment [6] and in [7] were 6.85 µM (active), 3.06 µM (active) and 2.17 µM (active), respectively.

As for `C=CC(=O)Nc1cccc(Oc2nc(Nc3ccc(N4CCN(C)CC4)cc3)ncc2Cl)c1`, the Potency in experiment [5] is 2.73 µM (active); in experiment [6] it was 1.72 µM (active). In addition, the Potency result in [7] was “inactive”.

For the molecule `Cn1cc(C=CC(=O)c2cccc(F)c2)cc1C=CC(=O)NO`, the Potency in experiment [5] was 17.2 µM (active); in experiment [6], 17.2 µM (active); in [7], 13.7 µM (active).

In the case of `COc1ccc2c(c1OC)C(=O)OC2[C@H]1c2c(cc3c(c2OC)OCO3)CCN1C` (stereo partly drawn), the call in experiment [1] and in experiment [2] was inactive. In addition, the values for the Potency in [5], in [6] and in experiment [7] were 1.53 µM (active), 1.53 µM (active) and 1.37 µM (active), respectively. For the same molecule, the Potency result in experiment [8] was “inactive”.
